The nature of the test: cell-free HIV fusion peptide-binding blockers – biochemical, uHTS, fluorescence dequenching, primary screen (AID 1986). The following applies: 30 min, stronger effect = higher value.
The mark [1] stands for this setting: measured here: repeat confirmation average inhibition, at 18.6 µM.

The values that follow come from PubChem BioAssay AID1986 (Sanford-Burnham Center for Chemical Genomics, 2009).

In all, about 290,000 compounds went through this assay and about 890 (0.31%) were called active. No stated cut-off is given here; in the data, active means inhibition mostly above about 52% (no sharp cut-off); inactive means mostly below about 76%. For the sample, actives were picked, then their nearest neighbours and some compounds at random.

What is called inhibition is the change of the read-out against control, counted positive when it falls.

Consider `Cc1ccc(S(=O)(=O)NC(=O)c2ccc(-c3ccc(C)c4ccccc34)o2)cc1`, for which the inhibition (at 20 µM) was 23.3% (inactive). Still for that read-out and setting: with `COc1ccc(OC)c2[nH]c(=O)c(CCNC(=O)c3ccc(S(=O)(=O)N4CCCCC4)cc3)cc12` the figure was -1.4% (inactive); with `CCCC(C(=O)Nc1ccc2c(C)cc(=O)oc2c1)c1ccccc1` (stereo unspecified), 0.5% (inactive). For `CN1/C(=C\C=C2/SC(=S)N(CC(=O)O)C2=O)C(C)(C)c2ccccc21`, the inhibition (at 20 µM) was 148% (inactive). For `CCOc1ccc(N(C(=O)c2snc(C(N)=O)c2N)C(CC)C(=O)NC2CCCC2)cc1` (stereo unspecified), the inhibition (at 20 µM) is 1.8% (inactive). The same measure, in the same setting: the value for `CCOc1ccc(CC(=O)Nc2cc(=O)n(C)c(=O)n2C)cc1` was 1.4% (inactive).

As for `CN(C)c1ccc(/C=C(/C#N)C(=O)NCc2ccccc2)o1`, for the setting “at 20 µM”, the inhibition is 134% (inactive). On to `COc1ccc(NC(=O)CSc2ccc3c4c(cccc24)C(=O)c2ccccc2-3)cc1`, for which the inhibition is 77% (active) (at 20 µM) and 96.6% under setting [1]. Consider `N#C/C(=C/c1ccc(N2CCCCC2)cc1)c1cccc(F)c1`, for which, where the note is “at 20 µM”, the inhibition is 1.6% (inactive).

As to `N#CC1CC(c2ccc([N+](=O)[O-])cc2)=NN1c1ccc([N+](=O)[O-])cc1` (stereo unspecified), for the setting “at 20 µM”, the inhibition is 83.7% (active). With `CC(=O)c1cc(NC(=O)c2ccc(C)cc2)c(=O)oc1/C=C/N(C)C`, for the setting “at 20 µM”, the inhibition was 25.7% (inactive). Still for that read-out and setting: the value for `O=[N+]([O-])c1ccc(N=Nc2c(O)[nH]c3ccc(F)cc23)cc1` was 6.3% (inactive). As for `CCc1nnc(NC(=O)c2ccc(OCc3c(C)noc3C)c(OC)c2)s1`, the inhibition (at 20 µM) is 0.8% (inactive).

Consider `COc1cc(NC(=O)C(C)Oc2ccccc2)ccc1NC(=O)COc1ccccc1` (stereo unspecified), for which the inhibition (at 20 µM) is 1.7% (inactive).

Consider `CCN1C(=O)/C(=C\c2ccc(-c3cccc(C(=O)OC)c3)o2)SC1=Nc1ccc(C(=O)O)cc1`, for which the inhibition (at 20 µM) is 51.6% (inactive) and the inhibition under setting [1] is 8.6%. Turning to `O=C(/C=C/c1ccco1)Nc1cc(Cl)ccc1C(=O)O`, the inhibition (at 20 µM) was 74.9% (active). Still for that read-out and setting: the value for `COc1cc(/C=C(\C#N)c2nc3ccc(C)cc3[nH]2)c([N+](=O)[O-])cc1OC` was -2.7% (inactive); that for `Cc1ccc(-c2nc(C=Nc3ccccc3)c(O)o2)cc1` was -1.7% (inactive); that for `Cc1ccc(-c2csc3ncnc(SCc4ccc(C(=O)O)cc4)c23)cc1` was 66.8% (active). Consider `Cc1ccccc1N1C(=O)c2cccc3c(N(C)CCO)ccc(c23)C1=O`, for which the inhibition (at 20 µM) is 2.4% (inactive). With `Cc1ccc(-c2[nH]c(-c3ccc(C(=O)O)cc3)nc2-c2ccccc2)cc1`, the inhibition by setting is: (at 20 µM) 61.6% (inactive); under setting [1], 27.3%. As to `CC1=C(C#N)C(=O)NC(=O)/C1=C/c1ccc(-c2ccc(S(N)(=O)=O)cc2)o1`, the inhibition (at 20 µM) was 46.5% (inactive). On to `Cc1ccc(CN(C(=O)Cn2nnc3ccccc32)C(C(=O)NCc2ccco2)c2ccc(C)o2)cc1` (stereo unspecified), for which the inhibition (at 20 µM) is 0.4% (inactive).

On to `Cc1ccc(/C=C(\C#N)C(=O)NCC2CCCO2)o1` (stereo unspecified), for which the inhibition (at 20 µM) is 0.2% (inactive). Consider `O=C(O)C(c1ccccc1)N1C(=O)/C(=C\c2ccc(-c3ccccc3Cl)o2)SC1=S` (stereo unspecified), for which the inhibition was 94.5% (active) (at 20 µM) and 110% under setting [1]. `COc1cccc2c(C)c(C(=O)O)[nH]c12`: the inhibition (at 20 µM) is 67.9% (active). Still for that read-out and setting: the value for `CN(/C=C/C(=C\C=[N+](C)c1ccccc1)OCCCS(=O)(=O)[O-])c1ccccc1` was 24.5% (inactive); that for `O=C(O[C@@H]1OC2COC(=O)c3cc(O)c(O)c(O)c3-c3c(cc(O)c(O)c3O)C(=O)O[C@@H]([C@H]1O)[C@@H]2O)c1cc(O)c(O)c(O)c1` was 31.6% (inactive). The same measure, in the same setting: with `CCN(CC)c1ccc(/C=C2\SC(=O)N(C(C)C)C2=O)o1` the figure was 56.4% (active). For `Cc1ccccc1CN1C(=O)C(C)S/C1=N/N=C/c1ccco1` (stereo unspecified), the inhibition (at 20 µM) was 4.6% (inactive).

Consider `CCC1(c2ccccc2)NC(=O)N(CC(=O)Nc2ccccc2N2CCCCC2)C1=O` (stereo unspecified), for which the inhibition (at 20 µM) was 2.6% (inactive). Same read-out and setting: the value for `O=C1OC(/C=C/c2ccc(Cl)cc2)=NC/1=C/c1ccco1` was 56.5% (active).

For `COc1cc(/C=C2\SC(c3ccc(C)cc3)=NC2=O)ccc1O`, where the note is “at 20 µM”, the inhibition was 36.7% (inactive). Same read-out and setting: with `CSC1=NSC2=NC(=O)/C(=C/c3coc4ccccc4c3=O)C(=N)N12` the figure was 91.2% (active); with `Cc1cc(-c2ccccc2)n2ncnc2n1`, 0.4% (inactive). Consider `CCCN1C(=O)/C(=C/c2ccc(N3CCCC3)c(C)c2)NC1=S`, for which the inhibition (at 20 µM) is 125% (inactive). The same measure, in the same setting: with `COc1ccc(OC)c(NC(=O)Cc2nn(C)c(=O)c3ccccc23)c1` the figure was 2.9% (inactive). Same read-out and setting: with `Cc1cccc(N=Nc2c(O)[nH]c3ccc(Br)cc23)c1` the figure was 13.9% (inactive). For `COc1ccccc1C(=O)N/C(=C/c1ccc(Br)cc1)C(=O)NCCO`, under “at 20 µM”, the inhibition was 7.1% (inactive). As to `N#Cc1c(NC(=S)NC(=O)c2ccccc2)sc2c1CCN(CCc1ccccc1)C2`, the inhibition (at 20 µM) was 138% (inactive). Turning to `CCOC(=O)/C(C#N)=C\c1ccc(N2CCN(C/C=C/c3ccccc3)CC2)cc1`, the inhibition (at 20 µM) was 117% (active).

As for `c1ccc2c(c1)CC1(CCCCC1)n1nnnc1-2`, the inhibition (at 20 µM) was -1.4% (inactive). Regarding `CCOc1cc(/C=N/N=C2/NC(=O)C(CC(=O)O)S2)ccc1OCc1ccccc1Cl` (stereo unspecified), the inhibition is 53% (inactive) (at 20 µM) and 36.4% under setting [1]. In the case of `CO/N=C(\c1nonc1N)N1CCN(c2ccc(Cl)cc2[N+](=O)[O-])CC1`, under “at 20 µM”, the inhibition was -0.3% (inactive). Regarding `COC(=O)c1cc(S(=O)(=O)NCC2CCN(Cc3cccc(Cl)c3)CC2)c[nH]1`, the inhibition (at 20 µM) is -0.3% (inactive). In the case of `CCCCN1C(=O)/C(=C/C=C2\Oc3ccccc3N2CC)SC1=S`, the inhibition (at 20 µM) was 149% (inactive).
